Usually inhibition stands for the change of the read-out against control, counted positive when it falls.

This assay deals with Glucose transporter (Leishmania mexicana) (UniProt O61059). Kind of assay: ST_JUDE_LEISH: Cytotoxicity at 2uM final concentration against transgenic Leishmania Mexicana promastigotes LmGT2 that are glucose transport deficient and complemented with the L. Mexicana glucose transporter 2. Activity is measured by DNA content using SYBR green in vitro. The assay is classed as functional.
`C=CC[C@H](C[C@H](O)[C@H](Cc1ccccc1)NC(=O)c1nn(-c2ccccc2)nc1C)C(=O)NC1CCCCC1`: the inhibition was determined as 2.36%.
Take `CCCN(CCC)c1nn2c(=O)c(C(=O)N3CCN(Cc4ccccc4)CC3)cnc2s1`: the inhibition was found to be 2.14%.
Consider `Clc1cccc(CNc2nc(NCCc3c[nH]cn3)nc(NC3CCCCC3)n2)c1`, for which the inhibition was 2.21%.
For the compound `CC(=O)c1ccc(-c2ccc(C(=O)NCCCCN3CCC(c4ccc5c(c4O)CCCC5)CC3)cc2)cc1`, the inhibition is 1.3%.
Under `N#Cc1ccc2c(c1)CCN(CCC1CCC(NC(=O)Nc3ccncc3)CC1)C2` (stereo not given) stands 5.01%.
As for `NC1=NC(Cc2ccccc2)N(c2ccc(Cl)cc2)C(N)=N1` (stereo not given), the inhibition came to 5.89%.
Turning to `O=[N+]([O-])c1cc(/C=N/Nc2nc3nonc3nc2Nc2ccc(F)cc2)c(Cl)cc1Cl`, the inhibition was -0.83%.
`NC1CCN(CCNCc2cccc(-c3ccc(-c4nc5cc(C(F)(F)F)ccc5[nH]4)cc3)c2)C1` (stereo not given): the inhibition is 2.67%.
Take `CCNc1cc(C(=O)N[C@@H](Cc2ccccc2)[C@H](O)CNCCCc2ccc(OC)cc2)cc(N2CCCC2=O)c1`: the inhibition worked out at 1.05%.
Consider `COc1ccc2nccc([C@@H](O)CN3CCC(NCc4cc5oc(=O)[nH]c5cc4Cl)CC3)c2c1`, for which the inhibition is -0.82%.
For `CN1CCN(S(=O)(=O)c2ccc3nccc(Nc4ccc(Oc5ccccc5)cc4)c3c2)CC1`, the inhibition was -1.4%.
For `COc1ccc2nccc([C@@H](O)CN3CCC(NC(=O)/C=C/c4ccc5ccccc5n4)CC3)c2c1`, the inhibition is 7.42%.
For `COc1ccc(NC(=O)/C=C/c2ccccc2Cl)cc1OCCN1CCC(NCc2ccccc2)CC1`, the inhibition was determined as 0.75%.
For the compound `CCOc1ccc2ccccc2c1C(=O)Nc1cc(C)nn1-c1nc(C)cc(=O)[nH]1`, the inhibition stood at 20.4%.
With `COc1ccccc1CN1CCC(CNC(=O)c2cc(-c3cccc(C(F)(F)F)c3)cs2)C1` (stereo not given) the figure was 1.94%; with `O=C(NCCCN1CCC(NC(=O)c2ccc(-c3cccnc3)cc2)CC1)c1ccc(Cl)c(Cl)c1`, 1.63%; with `Cc1cc(CN2CCCC(OC(c3ccc(F)cc3)c3ccc(F)cc3)C2)ccc1O` (stereo not given), 0.78%.
On to `N=c1c2c(n(Cc3ccccc3)c3c1CCC3)CCCC2`, for which the inhibition was determined as 7.1%.
`CC(=NNC(S)=NC(c1ccccc1)c1ccccc1)c1ccccn1`: the inhibition amounted to 32%.
Turning to `N#Cc1cccc(NC(=O)Nc2ccc(-c3cccc(-c4nc5cc(F)ccc5[nH]4)c3)cc2)c1`, the inhibition amounted to 4.18%.
With `O=S(=O)(Nc1ccc(CCN2CCC(N3CCCCC3)CC2)cc1)c1cccc(C(F)(F)F)c1`, the inhibition was 5.56%.
With `CC1CN(c2cccc3c2nc(-c2cncc(C#N)c2)n3CCNCc2ccccc2)CC(C)O1` (stereo not given) the figure was 2.56%.
Regarding `CN(C)c1cc(NC(=O)Nc2ccc(SC(F)(F)F)cc2)c2ccccc2n1`, the inhibition is 0.58%.
On to `O=C(/C=C/c1ccc(Cl)c(Cl)c1)NCCCCCN1CCCC(CNC(=O)c2sc3ccccc3c2Cl)C1` (stereo not given), for which the inhibition stood at 1.79%.
Turning to `COc1cccc(C(=O)NC(NC(=S)Nc2ccc(OC)cc2[N+](=O)[O-])C(Cl)(Cl)Cl)c1` (stereo not given), the inhibition is -2.26%.
